# Experimental data from PubChem BioAssay.
# For part of these data: Results with a measured potency or affinity are listed apart. Calls of active or inactive are those of the source. Unless noted, no rule for the calls is given here.
# Columns and labels:
# [1] = target: Cell division control protein 42 homolog (Homo sapiens) (UniProt P60953); experiment: activated mutant Cdc42 GTP-binding inhibitors, dose response, biochemical, multiplex bead flow cytometry, Bodipy-FL-GTP (AID 1333;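 active = fitted half-maximal concentration within the tested dose range, moderate curve steepness, a statistically real signal drop, and little compound fluorescence or tag-binding interference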)
# Cell division control protein 42 homolog (Homo sapiens), sequence (P60953 whole entry, looked up): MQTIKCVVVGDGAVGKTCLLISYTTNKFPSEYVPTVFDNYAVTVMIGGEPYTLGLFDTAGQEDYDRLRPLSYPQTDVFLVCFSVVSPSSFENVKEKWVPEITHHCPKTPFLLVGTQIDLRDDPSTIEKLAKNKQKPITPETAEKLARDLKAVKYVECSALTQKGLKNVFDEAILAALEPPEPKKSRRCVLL
# [2] = target: Cell division control protein 42 homolog (Homo sapiens) (UniProt P60953); experiment: wildtype Cdc42 GTP-binding inhibitors, dose response, biochemical, multiplex bead flow cytometry, Bodipy-FL-GTP (AID 1334;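 active = fitted half-maximal concentration within the tested range, moderate curve steepness, significant signal drop, and little compound fluorescence or bead-linkage interference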); conditions: bead-based flow cytometry, Bodipy-FL-GTP binding to GST-Cdc42; at 100 µM (top of the series) unless noted
# [3] = target: GTPase HRas (Homo sapiens) (UniProt P01112); experiment: inhibitors of GTP binding to wildtype Ras, dose response, biochemical, multiplex bead flow cytometry (AID 1335;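 active = fitted half-maximal concentration within 10 nM to 100 µM, steepness 0.5 to 2, significant signal drop, low assay interference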); conditions: bead-based flow cytometry, Bodipy-GTP binding to GST-Ras; at 100 µM (top of the series) unless noted
# GTPase HRas (Homo sapiens), sequence (P01112 whole entry, looked up): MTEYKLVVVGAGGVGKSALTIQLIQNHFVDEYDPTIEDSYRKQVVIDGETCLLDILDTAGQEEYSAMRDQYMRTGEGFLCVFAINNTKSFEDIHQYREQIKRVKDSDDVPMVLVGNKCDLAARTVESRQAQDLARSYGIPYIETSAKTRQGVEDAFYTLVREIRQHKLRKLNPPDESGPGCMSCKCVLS
# [4] = system: Ras-related protein Rab-7a (dog), GTP binding; experiment: Rab7 GTP binding inhibitors, potency, dose response, biochemical, wildtype, multiplex bead flow cytometry (AID 1336)
# [5] = target: Ras-related C3 botulinum toxin substrate 1 (Homo sapiens) (UniProt P63000); experiment: wildtype Rac1 GTP binding inhibitors, dose response, biochemical, multiplex bead flow cytometry (AID 1340;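 active = dose curve with midpoint inside tested range, moderate steepness, plateau gap beyond fit error, low compound glow and bead-link interference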); conditions: GST-Rac1 beads, Bodipy-FL-GTP binding; at 100 µM (top of the series) unless noted
# [6] = target: GTPase HRas (Homo sapiens) (UniProt P01112); experiment: activated Ras mutant GTP binding inhibitors, dose response, biochemical, multiplex bead flow cytometry (AID 1341;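 active = dose-response curve with midpoint inside the tested range, moderate steepness, significant amplitude and little compound fluorescence or bead-attachment interference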;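 also: GST-tagged constitutively activated Ras mutant immobilized on beads and multiplexed with other GTPases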)
Structure (SMILES),outcome [1],"fluorescence, percent of control (lower = inhibition) [2] [%]","GTP binding, percent of control [3] [%]",outcome [4],"GTP binding signal, raw median fluorescence (lower = inhibition) (MCF (arbitrary fluorescence units)) [5]",outcome [6]
Nc1cccc(S(=O)(=O)c2cccc(N)c2)c1,inactive,96.8,150,inactive,191,inactive
Cc1ccc(C(=O)c2ccccc2C(=O)O)cc1C,inactive,113,141,inactive,93.5,inactive
O=C(O)c1cc2ccccc2nc1OCCc1ccccc1,inactive,55.8,222,inactive,50.3,inactive
COc1cc2[nH]c(=S)nc(NCCc3ccc(C)cc3)c2cc1OC,inactive,26.6,59.9,inactive,125,inactive
CCc1nnc2c(N(C)C)nc3ccccc3n12,inactive,34.8,76.3,inactive,168,inactive
Nc1ccc(-c2cn3cccnc3n2)cc1,inactive,40.9,88.5,inactive,287,inactive
Clc1ccc(CN(Cc2ccc(Cl)cc2)c2nn[nH]n2)cc1,inactive,28.2,85,inactive,246,inactive
CNC(=O)C(C)NS(=O)(=O)c1ccc(F)cc1 (stereo not given),inactive,50.9,66.5,inactive,236,inactive
COc1cc2[nH]c(=S)nc(NCc3ccccn3)c2cc1OC,inactive,31.9,71.7,inactive,176,inactive
C/C(=N\NC(=O)c1c[nH]c2ccccc12)c1ccc(C)o1,inactive,29.9,68.2,inactive,150,inactive
O=C(COC(=O)/C=C/c1cccs1)Nc1ccc2ccccc2c1,inactive,43.2,58.6,inactive,183,inactive
COc1cccc(/C=N/Nc2nn3cnnc3c3ccccc23)c1O,inactive,35.9,44.6,inactive,126,inactive
O=C(COc1ncnc2cc([N+](=O)[O-])ccc12)NCc1ccc2c(c1)OCO2,inactive,42.7,56.9,inactive,118,inactive
C/C(=C1/SC(=S)N(CCC(=O)O)C1=O)c1ccc(O)cc1,inactive,29.5,80.9,inactive,254,inactive
O=C(Nc1sc2c(c1C(=O)O)CCCCC2)c1ccccc1,inactive,29.3,74.3,inactive,201,inactive
O=C(O)c1cc(Sc2ccccc2)nc2ccccc12,inactive,56.6,81.9,inactive,30.1,inactive
CCc1ccc(Cn2nnc(C(=O)O)c2C(=O)O)cc1,inactive,58.5,82.3,inactive,30.7,inactive
COc1ccc(S(=O)(=O)N2CCCCC2)cc1NC(=O)c1ccc([N+](=O)[O-])o1,inactive,32.3,73.3,inactive,172,inactive
O=C(O)CSc1ccc2nnc(-c3cccnc3)n2n1,inactive,35.6,73.9,inactive,151,inactive
Cc1ccc(/C=C(\CCC(=O)O)c2nc3ccccc3s2)cc1[N+](=O)[O-],inactive,24.9,70.3,inactive,216,inactive

Structure (SMILES),outcome [1],"fluorescence, percent of control (lower = inhibition) [2] [%]","GTP binding, percent of control [3] [%]",outcome [4],"GTP binding signal, raw median fluorescence (lower = inhibition) (MCF (arbitrary fluorescence units)) [5]",outcome [6]
O=C(CSc1ccc2nnc(-c3ccccn3)n2n1)Nc1nccs1,inactive,28.8,61.7,inactive,124,inactive
C=CC#CC[N+]1(CC#Cc2ccccc2)CCOCC1,inactive,97.9,95.4,inactive,537,inactive
O=C(N/N=C/c1ccco1)c1ccc(C(=O)N/N=C/c2ccco2)o1,inactive,32.1,72.4,inactive,184,inactive
Cc1ccc(CSCc2ccc(C(=O)O)o2)cc1,inactive,50.3,74.2,inactive,28.2,inactive
CCc1ccccc1NCc1sc(C(=O)O)cc1C,inactive,61.1,87.1,inactive,31.9,inactive
O=c1c2ccccc2nc2c3ccccc3c(NCc3ccccn3)nn12,inactive,33.4,68.8,inactive,167,inactive
Cc1sc2nc3c(SC(C)C(=O)O)cc(C(=O)c4ccccc4O)cn3c(=O)c2c1C (stereo not given),inactive,29.3,72.1,inactive,186,inactive
CCn1c2ccccc2c2nc3cc(C(=O)O)ccc3nc21,inactive,34,74.6,inactive,161,inactive
COc1ccc(-c2csc(C3=C(O)CN(C(C)C)C3=N)n2)cc1OC,inactive,31.9,73.2,inactive,181,inactive
Cc1cc(C)n2nc(SCCOc3ccccc3F)nc2n1,inactive,34.1,72.5,inactive,144,inactive
O=C(O)CCN1C(=O)/C(=C\c2ccc(-c3nc4ccccc4s3)o2)SC1=S,inactive,54.9,63.4,inactive,88.8,inactive
COc1ccc(C(CC(=O)O)NC(=O)c2cc3cc(Br)ccc3oc2=O)cc1OC (stereo not given),inactive,31,78.7,inactive,213,inactive
CCCCOc1cccc(C#CC(=O)c2ccc([N+](=O)[O-])cc2)c1,inactive,59.2,182,inactive,128,inactive
NS(=O)(=O)c1cccnc1Nc1c(Cl)cccc1Cl,inactive,90.6,152,inactive,187,inactive
C=CCN1C(=NC(=O)CCCC(=O)O)SC2CS(=O)(=O)CC21 (stereo not given),inactive,38.3,85.7,inactive,312,inactive
CCN(CC)c1ccc(/C=C/C(=O)c2ccc(Br)cc2)cc1,inactive,312,319,inactive,0,inactive
CCN(CC)c1ccc(/C=C(\C#N)c2nc(-c3cccs3)c(NC(C)=O)s2)cc1,inactive,99.5,114,inactive,0,inactive
O=C(c1n[nH]c(=O)c2ccccc12)N1CCN(C2c3ccccc3-c3ccccc32)CC1,inactive,87,156,inactive,175,inactive
CCCCN1C(=O)/C(=C/C=C2\N(C)c3ccccc3C2(C)C)SC1=S,inactive,128,134,inactive,235,inactive
COc1ccc(/C=N/NC(=O)Nc2cccc3nsnc23)cc1OC,inactive,45.1,46.7,inactive,132,inactive

Structure (SMILES),outcome [1],"fluorescence, percent of control (lower = inhibition) [2] [%]","GTP binding, percent of control [3] [%]",outcome [4],"GTP binding signal, raw median fluorescence (lower = inhibition) (MCF (arbitrary fluorescence units)) [5]",outcome [6]
OCC(CO)(CO)NCc1ccc(-c2ccccc2)cc1,inactive,49.9,65.6,inactive,214,inactive
CC1=C(C)CC(C(=O)c2cc(C)ccc2C)C(C(=O)O)C1 (stereo not given),inactive,57.3,88.3,inactive,31,inactive
CCOc1cccc(/C(O)=C2/C(=O)C(=O)N(CCOC)C2c2ccncc2)c1 (stereo not given),inactive,46.9,57.7,inactive,0,inactive
COc1cc2c(cc1OC)-c1cc(NCc3ccccn3)nc(=O)n1CC2,inactive,30.7,68.3,inactive,182,inactive
CNC(=O)COC(=O)c1cc(NC(=O)c2ccco2)c(OC)c(OC)c1,inactive,39.3,78,inactive,158,inactive
CN(C)S(=O)(=O)c1ccc(C(=O)NNc2nc(-c3ccccc3)c3cc(Br)ccc3n2)cc1,inactive,31.2,71.7,inactive,166,inactive
O=C(/C=C/c1ccc(N2CCC(c3ccccc3)=N2)cc1)c1ccccc1,inactive,344,394,inactive,651,inactive
Cn1c(SCCOc2ccccc2F)nc2ccccc2c1=O,inactive,29.1,71.9,inactive,158,inactive
Cc1cc(C(=O)NNC(=S)NC(C)c2ccccc2)c2ccccc2n1 (stereo not given),inactive,95.6,177,inactive,197,inactive
Cc1nc2nc(SCC(=O)O)nn2c(C)c1Cc1ccccc1Cl,inactive,29.1,84,inactive,228,inactive
O=C(O)C1CSC(CCc2ccccc2)N1 (stereo not given),inactive,98.5,125,inactive,87.7,inactive
C=CCSc1nc(N)c(C#N)c(-c2ccc(C)cc2)c1C#N,inactive,35,83.1,inactive,262,inactive
COCCNc1nc(=S)[nH]c2cc(OC)c(OC)cc12,inactive,35.9,43.7,inactive,103,inactive
CCOC(=O)c1c2c3c(cccc3[nH]c1=O)C(=O)c1ccccc1-2,inactive,35.5,77.9,inactive,176,inactive
CCCCn1c(O)c(/C=C/C=C/C=Nc2ccccc2)sc1=S,inactive,29.8,68.3,inactive,216,inactive
O=C(Nc1nc(-c2ccc(S(=O)(=O)N3CCCC3)cc2)cs1)c1cccs1,inactive,83.9,135,inactive,164,inactive
Cn1nc(C(F)(F)F)c(/C=N/OC(=O)c2ccccc2)c1SCc1ccc(Cl)cc1,inactive,98.8,181,inactive,175,inactive
Cc1ccc(-c2ccc(/C=C(\C#N)C(=O)Nc3cc(C)nn3-c3ccccc3)o2)cc1,inactive,226,182,inactive,498,inactive
FC(F)(F)c1cccc(NC(=S)NNC(=S)NCc2ccccc2)c1,inactive,30.7,81.8,inactive,222,inactive
COc1cc([N+](=O)[O-])cc(/C=N/NC(=O)c2ccc(NC(=O)c3ccc(C)cc3)cc2)c1O,inactive,33,77.6,inactive,226,inactive
